Measurements published in PubChem BioAssay AID1159580 (chemical genetic matrix, 2015).
Values joined by “and” are separate entries in the source; they are usually repeats but may differ in a detail not shown here. Equal values may be shown once. Hit rate of the full screen: of about 5,500 compounds, about 2,000 (36%) were called active. About 18% were inconclusive and are not listed. No stated cut-off is given here; in the data, active means normalized growth mostly below about 0.91 (no sharp cut-off); inconclusive means no clear call, values can overlap the other calls; inactive means mostly above about 0.92. Some of the results follow.

Assay: chemical genetic growth profiling, strain panel (AID 1159580);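 further: tested at 20 µM; growth read once vehicle control cultures reached saturation at 30 °C; 1 = growth at the plate median or of vehicle wells; lower values mean less growth of the strain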
Settings: S. cerevisiae deletion strains, growth OD

Measured: normalized growth

Clc1ccc(COC(Cn2ccnc2)c2ccc(Cl)cc2Cl)c(Cl)c1 (configuration not stated)
active: locus YAL013W, strain DEP1, hits give low values 0.0568 | locus YAL021C, strain ccr4, hits give low values 0.0668 | locus YAL026C, strain drs2, hits give low values 0.0674 | locus YAL030W, strain snc1, hits give low values 0.0581 | locus YBL061C, strain skt5, hits give low values 0.0608 | locus YBR009C, strain hhf1, hits give low values 0.0655 | locus YBR021W, strain FUR4, hits give low values 0.0874 | locus YBR023C, strain chs3, hits give low values 0.0682 | locus YBR171W, strain sec66, hits give low values 0.0803 | locus YBR229C, strain ROT2, hits give low values 0.0268 | locus YBR231C, strain swc5, hits give low values 0.0764 | locus YBR279W, strain paf1, hits give low values 0.0803 | locus YCL011C, strain gbp2, hits give low values 0.0572 | locus YCL016C, strain dcc1, hits give low values 0.0647 | locus YCL029C, strain bik1, hits give low values 0.0612 | locus YCL061C, strain MRC1, hits give low values 0.065 | locus YCL069W, strain vba3, hits give low values 0.0638 | locus YCR088W, strain abp1, hits give low values 0.0654 | locus YDL005C, strain med2, hits give low values 0.0803 | locus YDL035C, strain GPR1, hits give low values 0.0505 | locus YDL040C, strain nat1, hits give low values 0.0613 | locus YDL074C, strain BRE1, hits give low values 0.0763 | locus YDL101C, strain DUN1, hits give low values 0.0503 | locus YDL134C, strain PPH21, hits give low values 0.0516 | locus YDL185W, strain tfp1, hits give low values 0.0554 | locus YDL192W, strain arf1, hits give low values 0.0597 | locus YDR001C, strain nth1, hits give low values 0.0613 | locus YDR069C, strain doa4, hits give low values 0.065 | locus YDR101C, strain arx1, hits give low values 0.0587 | locus YDR137W, strain rgp1, hits give low values 0.111 | locus YDR150W, strain NUM1, hits give low values 0.0575 | locus YDR159W, strain sac3, hits give low values 0.0885 | locus YDR162C, strain NBP2, hits give low values 0.0451 | locus YDR195W, strain ref2 0.126 | locus YDR297W, strain sur2, hits give low values 0.0574 | locus YDR318W, strain mcm21, hits give low values 0.0643 | locus YDR334W, strain swr1, hits give low values 0.0662 | locus YDR335W, strain msn5, hits give low values 0.0617 | locus YDR388W, hits give low values 0.056 | locus YDR392W, strain spt3, hits give low values 0.101 | locus YDR502C, strain sam2, hits give low values 0.0624 | locus YEL003W, strain gim4, hits give low values 0.0564 | locus YEL037C, strain rad23, hits give low values 0.0601 | locus YEL061C, strain CIN8 (second series), hits give low values 0.0638 | locus YEL061C, strain CIN8, hits give low values 0.0482 | locus YER015W, strain faa2, hits give low values 0.0604 | locus YER016W, strain bim1, hits give low values 0.0607 | locus YER110C, hits give low values 0.0744 | locus YER111C, strain swi4, hits give low values 0.0809 | locus YER155C, strain BEM2 (second series), hits give low values 0.0947 | locus YER155C, strain BEM2, hits give low values 0.0667 | locus YER167W, strain BCK2, hits give low values 0.0577 | locus YFR010W, strain ubp6, hits give low values 0.0709 | locus YGL078C, strain dbp3, hits give low values 0.0696 | locus YGL086W, strain mad1, hits give low values 0.0583 | locus YGL167C, strain pmr1, hits give low values 0.0799 | locus YGL173C, strain kem1, hits give low values 0.072 | locus YGL227W, strain vid30, hits give low values 0.067 | locus YGL240W, strain doc1, hits give low values 0.0883 | locus YGL248W, strain PDE1, hits give low values 0.0461 | locus YGL253W, strain hxk2, hits give low values 0.0558 | locus YGR078C, strain PAC10, hits give low values 0.0558 | locus YGR135W, strain pre9, hits give low values 0.0676 | locus YGR229C, strain SMI1, hits give low values 0.0622 | locus YGR252W, strain gcn5, hits give low values 0.155 | locus YHR013C, strain ard1, hits give low values 0.106 | locus YHR027C, strain rpn1, hits give low values 0.0625 | locus YHR030C, strain SLT2, hits give low values 0.0509 and 0.102 | locus YHR079C, strain IRE1 (second series), hits give low values 0.0623 | locus YHR079C, strain IRE1, hits give low values 0.124 | locus YHR094C, strain hxt1, hits give low values 0.0654 | locus YHR129C, strain ARP1, hits give low values 0.0576 | locus YHR142W, strain chs7, hits give low values 0.0767 | locus YHR200W, strain rpn10, hits give low values 0.0606 | locus YIL066C, strain RNR3, hits give low values 0.0442 | locus YIL073C, strain SPO22, hits give low values 0.115 | locus YIL125W, strain kgd1, hits give low values 0.0693 | locus YIR030C, strain dcg1, hits give low values 0.0593 | locus YJL092W, strain hpr5, hits give low values 0.061 | locus YJL095W, strain BCK1 (second series), hits give low values 0.059 | locus YJL095W, strain BCK1, hits give low values 0.0515 and 0.106 | locus YJL115W, strain asf1, hits give low values 0.0748 | locus YJL129C, strain trk1, hits give low values 0.0933 | locus YJL134W, strain LCB3, hits give low values 0.0457 | locus YJL154C, strain vps35, hits give low values 0.062 | locus YJL164C, strain tpk1, hits give low values 0.0667 | locus YJL166W, strain qcr8, hits give low values 0.0609 | locus YJL168C, strain set2, hits give low values 0.0574 | locus YJL187C, strain SWE1 (second series), hits give low values 0.0406 | locus YJL187C, strain SWE1, hits give low values 0.0602 | locus YJR043C, strain POL32, hits give low values 0.0602 | locus YJR066W, strain TOR1, hits give low values 0.0025
